Reference: PubChem BioAssay (EPA / NIEHS)
The source made the active and inactive calls. How the source made its calls: active means hit-call score of the fitted dose curve at least 0.9, where 1 is the maximum; inactive means score below 0.9.

Assay: ATG_AP_1_CIS: Attagene CIS-FACTORIAL HepG2 Assay for human Activator Protein 1 (AP-1) (AID 2282931)
Conditions: HepG2 Attagene cis-factorial AP-1 reporter mRNA; actives raise or lower the signal
Method: ATG_CIS is a cell-based, multiplexed-readout assay that uses HepG2, a human liver cell line, with measurements taken at 24 hours after chemical dosing in a 24-well plate.ATG_AP_1_CIS is one of 52 assay component(s) measured or calculated from the ATG_CIS assay. It is designed to make measurements of mRNA induction, a form of inducible reporter, as detected with fluorescence intensity signals by Reverse transcription polymerase chain reaction (RT-PCR) and Capillary electrophoresis technology.Data from the assay component ATG_AP_1_CIS was analyzed into 1 assay endpoint. This assay endpoint, ATG_AP_1_CIS, was analyzed with bidirectional fitting relative to DMSO as the negative control and baseline of activity. Using a type of inducible reporter, measures of mRNA for gain or loss-of-signal activity can be used to understand the reporter gene at the transcription factor-level as they relate to the gene FOS and JUN. Furthermore, this assay endpoint can be referred to as a primary readout, because this assay has produced multiple assay endpoints where this one serves a reporter gene function. To generalize the intended target to other relatable targets, this assay endpoint is annotated to the dna binding intended target family, where the subfamily is basic leucine zipper.
Human liver HepG2 cells are transiently transfected with multiple reporter transcription units (MRTUs) in 6-well plates using FuGene 6 reagent (Roche; 3 ml FuGene/1 mg DNA). The MRTU constructs are regulated by a cis-regulating element (promoter). […] A major difference between the CIS and TRANS system is that in CIS activities of endogenous TFs are measured, whereas the TRANS assay evaluates changes in activities of exogenous, chimeric NR-Gal4 proteins. […] At the end of 24 hour incubation, total RNA was isolated using TriZol reagent (Invitrogen). The isolated RNA is then reverse-transcribed using oligo(dT) primer and Mo-MLV reverse transcriptase (Invitrogen) with DNAse I (Ambion) treatment for 30 min. The one-tenth of the produced cDNA was amplified by PCR using Taq DNA polymerase (Invitrogen) and two reporter sequence-specific primers. The PCR products were fluorescently labeled by primer extension with 6-arboxyfluorescein (6-FAM) 5'-labeled reporter sequence-specific primer (2 min at 95 C, 20 s at 68 C and 10 min at 72 C) and these products were digested with 5U of HpaI (New England Biolabs) for 2h at 37 C. The fragments were purified using Qiaquick PCR columns (Qiagen), analyzed on an ABI 3130xL genetic analyzer (Applied Biosystems) with peak positions identified by using a set of X-rhodamine (ROX)-labeled MapMarker1000 molecular weight standards (BioVentures). The raw capillary electrophoresis data was processed using Attagraph software (Attagene).

Row | Compound | outcome | AC50
1 | O=S(=O)(O)c1cccc2c(S(=O)(=O)O)cccc12 | inactive | –
2 | Clc1cccc(Cl)n1 | inactive | –
3 | CCCOCC(C)O (stereo not given) | inactive | –
4 | O=C[C@@H](O)[C@H](O)[C@H](O)CO | inactive | –
5 | CC(=O)C(=O)O | inactive | –
6 | O=C(O)CCCCC1CCSS1 (stereo not given) | inactive | –
7 | O=C(Cl)c1cccc(C(=O)Cl)c1 | inactive | –
8 | O=C(O)C[C@H](O)C[C@H](O)/C=C/c1c(C2CC2)nc2ccccc2c1-c1ccc(F)cc1 | inactive | –
9 | COC(C)CCO (stereo not given) | – | 42.4 µM (active)
10 | CC(C#N)(CCC(=O)O)N=NC(C)(C#N)CCC(=O)O (stereo not given) | inactive | –
11 | Cc1ncc([N+](=O)[O-])n1C | inactive | –
12 | COC(C(=O)O)c1ccccc1 (stereo not given) | inactive | –
13 | CC(C)c1ccc(C(C)C)cc1 | inactive | –
14 | CCC(C(=O)NC(N)=O)c1ccccc1 (stereo not given) | inactive | –
15 | COc1cc(C=O)ccc1OC(=O)C(C)C | inactive | –
16 | CCCCCCCCCCCCCC(=O)O | inactive | –
17 | O=c1[nH]c(=O)n([C@H]2CCCO2)cc1F | inactive | –
18 | CC(C)=CCO | inactive | –
19 | O=C(O)c1cn(-c2ccc(F)cc2)c2cc(N3CCNCC3)c(F)cc2c1=O | inactive | –
20 | CCCCCOC(=O)CCC | inactive | –

Row | Compound | outcome | AC50
21 | C=O | inactive | –
22 | O=Nc1ccc(Nc2ccccc2)cc1 | inactive | –
23 | CN1[C@@H]2CC(OC(=O)[C@H](CO)c3ccccc3)C[C@H]1[C@@H]1O[C@@H]12 (stereo not given in full) | inactive | –
24 | CC(=O)O[C@H](CC(=O)[O-])C[N+](C)(C)C | inactive | –
25 | CN(C)c1ccc(O)c2c1C[C@H]1C[C@H]3[C@H](N(C)C)C(=O)C(C(N)=O)=C(O)[C@@]3(O)C(=O)C1=C2O | inactive | –
26 | C=C(C)C(=O)OCc1ccccc1 | inactive | –
27 | S=C(S)NCCNC(=S)S | inactive | –
28 | CCCCCCCCCCCCCOS(=O)(=O)O | inactive | –
29 | C=CC(C)(CCC=C(C)C)OC=O (stereo not given) | inactive | –
30 | COc1ccnc(CS(=O)c2nc3cc(OC(F)F)ccc3[nH]2)c1OC (stereo not given) | inactive | –
31 | O=[N+]([O-])c1ccc(Nc2ccc(Nc3ccccc3)c(S(=O)(=O)O)c2)c([N+](=O)[O-])c1 | – | 147 µM (active)
32 | CCCCC(CC)COC(=O)/C=C\C(=O)OCC(CC)CCCC (stereo not given) | – | 52.7 µM (active)
33 | C=C[Si](OCC)(OCC)OCC | inactive | –
34 | O=c1[nH]nnc2ccccc12 | inactive | –
35 | CC(=O)C=CC1=C(C)CCCC1(C)C | inactive | –
36 | CCC(=O)OCCC(C)CCC=C(C)C (stereo not given) | inactive | –
37 | CN1Cc2c(N)cccc2C(c2ccccc2)C1 (stereo not given) | inactive | –
38 | CC(c1cc2ccccc2s1)N(O)C(N)=O (stereo not given) | inactive | –
39 | C=CC(C)(C)O | inactive | –
40 | Nc1ccc(S(N)(=O)=O)cc1 | inactive | –
